MITF inh: MITF inhibitors, primary screen, biochemical, AlphaScreen, human; Microphthalmia-associated transcription factor (Homo sapiens), O75030; AlphaScreen MITF homodimerization, bead proximity signal; inhibition, % at 2.6 µM; 0.91% of 650,000 active; AID 1259374, 2018; in the data active = inhibition above about 50%;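 note: 0% = vehicle wells with protein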
FBW7 act: FBW7 E3 ligase activators, primary screen, biochemical, AlphaScreen, human; F-box/WD repeat-containing protein 7 (Homo sapiens), Q969H0; AlphaScreen FBW7–phospho-cyclin E peptide binding, activator screen; normalized activity (activation), % at 26.1 µM; 0.13% of 650,000 active; in the data active = normalized activity above about 1.9%;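 note: purified mutant Fbw7 with reduced substrate affinity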
GPR151 ag: activators of human GPR151, primary screen, cell-based, PathHunter beta-arrestin, luminescence; G-protein coupled receptor 151 (Homo sapiens), Q8TDV0; PathHunter beta-arrestin GPR151 cells; activation, % at 11.2 µM; 1% of 650,000 active; in the data active = activation above about 4.9%;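 note: 0% = median of compound wells and 100% = cells with positive control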
Target sequence (Q8TDV0 whole entry, looked up): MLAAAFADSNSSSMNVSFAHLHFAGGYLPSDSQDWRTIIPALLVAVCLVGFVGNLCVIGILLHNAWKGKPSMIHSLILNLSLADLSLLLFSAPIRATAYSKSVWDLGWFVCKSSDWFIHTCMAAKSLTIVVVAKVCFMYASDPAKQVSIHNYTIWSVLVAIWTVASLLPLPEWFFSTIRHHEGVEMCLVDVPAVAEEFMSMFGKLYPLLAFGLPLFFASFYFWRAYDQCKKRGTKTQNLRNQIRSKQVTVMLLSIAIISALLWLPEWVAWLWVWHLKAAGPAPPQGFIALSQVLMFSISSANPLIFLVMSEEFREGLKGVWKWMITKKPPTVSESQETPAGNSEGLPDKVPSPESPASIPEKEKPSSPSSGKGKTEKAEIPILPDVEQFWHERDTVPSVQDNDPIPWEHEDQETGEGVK
TEAD-YAP inh: TEAD-YAP interaction inhibition, primary screen, TEAD-YAP interaction inhibitor project, luminescence, HEK-TIYL cells; TEAD-Gal4/YAP UAS-luciferase luminescence; inhibition, % at 9.12 µM; 1.4% of 640,000 active; AID 1259422, 2018; in the data active = inhibition above about 32%;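 note: 0% = median of test compound wells and 100% = reference inhibitor wells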
GPR151 conf act: GPR151 activators, triplicate retest, confirmation, cell-based, PathHunter beta-arrestin, luminescence; AID 1508609, 2020; GPR151 PathHunter beta-arrestin cells, 90 min; % of EA-reagent control over plate median; activation, % at 11.2 µM; 6,700 tested, under 10 active; shares compounds with GPR151 ag;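 active = mean percent activation across replicates above the confirmation screen cutoff of 4.91%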
GPR119 counter: GPR119 activators in beta-arrestin cells, counter-screen for GPR151 activator project, cell-based, PathHunter beta-arrestin, luminescence, triplicate; shares compounds with GPR151 ag; 90 min; 0 = compound-well median, 100 = enzyme-acceptor control; activation, % at 11.2 µM; 0.3% of 6,700 active; AID 1508611, 2020;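 active = mean percent activation in the counterscreen above 29.09%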;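 note: counterscreen on off-target GPR119 to flag nonselective hits from the GPR151 activator screen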
Active calls of the source: *; nt = no result given. A selection: hits, their analogues and other compounds. The true share with any hit is near 3.5%.

SMILES	MITF inh	FBW7 act	GPR151 ag	TEAD-YAP inh	GPR151 conf act	GPR119 counter
C[C@H]1O[C@@H](O[C@H]2[C@@H](O)C[C@H](O[C@H]3[C@@H](O)C[C@H](O[C@H]4CCC5(C)[C@H](CC[C@@H]6[C@@H]5C[C@@H](O)C5(C)C(C7=CC(=O)OC7)CCC65O)C4)O[C@@H]3C)O[C@@H]2C)C[C@H](O)[C@@H]1O (stereo partly specified)	-7	0	5.0*	nt	0	98*
C=CCOc1ccc(/C=C2\C(=O)NN(c3ccccc3)C2=O)cc1OC	4	0	5.3*	1	0	3
COC(=O)c1ccc(NC(=O)CSc2nnc3[nH]c(=O)ccn23)cc1	2	0	6.3*	14	-1	-1
COc1ccc(CCNC(=O)c2cnc(Nc3nccc4ccccc34)s2)cc1	18	0	5.8*	0	0	-8
O=C1/C(=C\c2cccc([N+](=O)[O-])c2)N=C(c2ccccc2)N1Nc1ccccc1	17	0	1	-3	nt	nt
CCCCNC(=O)/C(=C/c1ccco1)NC(=O)c1ccccc1I	6	0	9.2*	10	0	-9
Cc1nc(N2CCN(C)CC2)c2c(C)c(C(=O)N3CCC(Cc4ccccc4)CC3)sc2n1	11	0	7.1*	3	-1	-9
COc1cccc(CNC(=O)CCC2CCCN(C(=O)CSC)C2)c1 (stereo unspecified)	11	0	1	0	nt	nt
COCCNC(=O)CCCn1sc2ccccc2c1=O	11	0	-1	1	nt	nt
CCOC(=O)CCCCC(=O)c1[nH]c(=O)[nH]c1Cn1ccnc1	36	0	1	-14	nt	nt
N/C(=N/OCc1ccc(Cl)c(Cl)c1)c1nonc1N	22	0	8.7*	-43	-1	-3
CCOc1ccccc1C(=O)NCc1nc(C)no1	7	0	-1	0	nt	nt
C#CCn1c(=NC(=O)C2CC2)sc2cc(S(C)(=O)=O)ccc21	-13	1	6.5*	3	-1	1
Cc1ccc(C2C3=C(CC(C)(C)CC3=O)Nc3c2c(=O)n(C)c(=O)n3C)cc1 (stereo unspecified)	-4	-1	7.5*	1	0	-5
Cc1cc(C)nc(N2CCC(C(=O)NNC(=O)COc3cccc4ccccc34)CC2)n1	18	0	-1	4	nt	nt
COC(=O)c1ccc(OC(=O)C2CC(=O)N(c3ccc(C)cc3C)C2)cc1 (stereo unspecified)	8	0	5.0*	14	0	-10
CN1CCC(Oc2ccnc(C(=O)Nc3ccc4[nH]ncc4c3)c2)CC1	10	1	-1	10	nt	nt
CN1CCN(c2nc(NC3CCCCC3)c3ccccc3n2)CC1	-33	0	12*	4	0	18
O=[N+]([O-])c1ccccc1-c1cnn(-c2ccc(F)cc2F)c1	15	1	5.9*	-37	-2	-19
Cc1ccccc1Cn1cnc2c(cnn2CCNC(=O)c2cc3ccccc3o2)c1=O	19	0	-1	11	nt	nt
CCOC(=O)c1cccc(Nc2c(-c3ccc(C)c(C)c3)c(=O)c2=O)c1	2	0	12*	-4	1	-2
CC1CC(OC(=O)C(O)c2ccccc2)CC(C)(C)C1 (stereo unspecified)	-9	0	6.6*	1	1	-2
C=CCOc1ccccc1C(c1c(C)[nH][nH]c1=O)c1c(C)[nH][nH]c1=O	7	-1	9.5*	5	0	-8
Oc1c(CN2CCN(c3cccc(C(F)(F)F)c3)CC2)cc(Cl)c2cccnc12	7	-1	0	16	nt	nt
O=C(CC1C(=O)NCCN1C/C=C/c1ccccc1)NCCCn1ccnc1 (stereo unspecified)	23	1	0	-10	nt	nt
SMILES	MITF inh	FBW7 act	GPR151 ag	TEAD-YAP inh	GPR151 conf act	GPR119 counter
CO[C@@H]1COC(=O)C/C=C/[C@H](C)[C@H](OC)COC(=O)[C@H](C)COC(=O)C/C=C/[C@@H]1C	-1	0	5.1*	nt	1	6
CC1CCCN(CCCNC(=O)c2ccc3c(c2)NC(=O)C(N2CCOCC2)S3)C1 (stereo unspecified)	-4	0	6.2*	-2	0	-4
COCc1cc(C)n(CC(=O)Nc2ccccc2Br)c(=O)c1C#N	14	0	0	6	nt	nt
O=C(Nc1ccc(N2CCOCC2)cc1)C1CCN(c2ccc(Cl)nn2)CC1	9	0	6.0*	9	0	5
CCc1ccc(N(C(=O)Nc2ccc(C)cc2)C2=NCCC2)cc1	15	0	-2	-62	nt	nt
CSc1cccc(NC(=O)N2CCN(c3ccc(C)nn3)CC2)c1	1	0	5.6*	4	1	-3
Cc1cc(C(=O)Nc2cccc(NC(=O)c3ccccc3)c2)ccc1[N+](=O)[O-]	8	0	6.3*	-11	0	3
COc1ccc(/C=N/N(C)C2=NCCN2)c(OC)c1OC	3	0	6.9*	2	0	-8
COC(=O)C1=C(NC(=O)COc2ccc(Cl)cc2)CCS1	-4	0	6.1*	4	-1	-1
O=[N+]([O-])c1cc2c(cc1CN1CCN(CCO)CC1)OCO2	18	0	-1	-1	nt	nt
COc1ccc(CNC(=O)c2nnn(Cc3ccc(Br)cc3)c2N)cc1	12	1	-1	-17	nt	nt
CCOc1ccccc1N1CCN(C(=O)CC(c2ccccc2)c2ccccc2)CC1	7	0	0	4	nt	nt
O=C(NCCC1=CCCCC1)c1cc(S(=O)(=O)NCCc2ccccc2)ccc1F	-8	0	9.7*	9	0	8
O=C(Cc1cc(=O)[nH]c(=O)[nH]1)NCc1ccc2c(c1)OCO2	10	0	8.6*	2	0	5
Cc1ccc(Cl)cc1NC(=O)Cn1cnc2c(-c3ccccc3)csc2c1=O	1	0	7.3*	1	-1	-1
CCCC(C)C(=O)N1CCN(c2ccc(F)cc2)CC1 (stereo unspecified)	6	0	1	3	nt	nt
Cc1nnc(SCC(=O)NCCC(c2ccccc2)c2ccccc2)s1	-5	0	5.0*	4	0	0
CC(=O)N[C@H]1[C@H](Oc2ccc(Cl)cc2Cl)O[C@H](CO)[C@@H](O)[C@@H]1O	-5	0	1	-2	nt	nt

Assay outcomes (PubChem BioAssay)
